# Active and inactive are the calls of the source. Entries that show only a call come without a potency. Calls follow the shape of the dose curve; as a rule, active = well fitted inhibition curve with a large enough effect; inconclusive = small, poorly fitted or top-dose-only effect; inactive = no such curve, though single readings can be large or run the other way.
# Target: Single-stranded DNA cytosine deaminase (Homo sapiens) (UniProt Q9GZX7)
# Test: Validation qHTS assay for inhibitors of Activation Induced Cytidine Deaminase (AID): AID signal (AID 1347429)
# Conditions: Recombinant AID, FRET ssDNA deamination with UDG, fluorescence; series mostly up to 115 µM
# Excerpt: Assay Provider (PI) Patricia Gearhart Ph.D. National Institute on Aging National Institute of Health (NIH), Bethesda, MD Assay Provider (PI) Rahul Kohli Ph.D. Perelman School of Medicine University of Pennsylvania, Philadelphia, PA Activation-Induced Deaminase (AID) is a cytosine deaminase which converts cytosine into uracil within stretches of ssDNA. The presence of uracil in DNA initiates a cascade of mutagenic DNA repair to introduce point mutations and DNA double strand breaks. Specific targeting of AID to the immunoglobulin heavy chain loci (Igh) promotes mutagenesis in the antibody variable region for somatic hypermutation (SHM) or switch regions leading to class switch recombination (CSR). However, AID also plays a role in accumulating unnecessary mutations across the genome. Mis-targeting of AID results in the initiation of tumor development and leads to greater drug resistance among cancer cells when continually expressed. To identify an AID inhibitor, a small molecule library will be screened in collaboration with NCATS core facility at NIH. To confirm biological function, inhibitors will be examined in an in vitro murine B-cell activation assay and subsequent secondary validation screens. Top molecules will be further screened to identify inhibitory efficacy against a wild type primary splenocytes assay. Using these approaches, we hope to identify a small molecule with great efficacy and low toxicity for use as a molecular probe to further characterize AID's intricacies, or even as a therapeutic. A FRET based analysis of cytosine deamination, was developed to identify potential inhibitors of AID catalytic activity. This screen has two signal output, Read 1 evaluates the AID inhibition response. The second readout (Read 2) evaluates UDG response and is uses as a counterscreen to exclude false positive inhibitors. Inhibition in AID and inactivity in the UDG signal is the desired outcome for this assay.
# PROTOCOL TABLE SEQUENCE No. (e.g., 1, 2, 3, etc.); […] (e.g., Cells, Incubation, Reagent, etc.); VALUE; DESCRIPTION 1a; Reagent; 3 uL; [4/3x] […] 250 nM DJC20 / 250 nM DJC23 [Substrate] 5; Time; 4 hr; incubation at room temperature 6; Reagent; 4 uL; [2x] 250 mM NaOH 7; Time; 15 sec; centrifuge at 1000 rpm 8; Time; 30 min; incubation at room temperature 9a; Detection; fluorescence (Read 1: AID); EnVision (PerkinElmer) plate reader, 540 excitation and 590 emission filters 9b; Detection; fluorescence (Read 2: UDG); EnVision (PerkinElmer) plate reader, 560 excitation and 665 emission filters NOTES (numbers refer to sequence above) 1a; Reagents were dispensed in a medium-binding black solid-bottom Greiner plates (789176F) using a BioRptr liquid dispenser. Dispense 3 uL of [4/3x] 1 uM AID (provided by Kohli lab) and [4/3x] 2 U/mL UDG (NEB M0280L) into columns 1, 2, 5 to 48. 1b; Dispense 3 uL of [4/3x] 2 U/mL UDG into column 3. 1c; Dispense 3 uL of [4/3x] 1 uM AID into column 4. 2a; Compound ([…] [uM] (0.64; 3.2; 16; 80; 400; 2,000; 10,000; 20,000) double pin-transferred (Dip Factor = 2) using the Kalypsys (Wako USA) pintool equipped with a 1536 pinhead for a final concentration range of 7.32 nM - 114 uM. 2b; 10 mM Aurintricarboxylic Acid (Sigma A1895) (ATA, 8-point, n = 2, 1:2.5 dilution in column 2) double pin-transferred (Dip Factor = 2) using the Kalypsys (Wako USA) pintool equipped with a 1536 pinhead for a [final] range of 186 nM - 114 uM. 3; Room temperature incubation. 4; Dispense 1 uL of substrate mixture from the Kohli lab [4x] […] DJC20 and [4x] 250 nM DJC23 into columns 1 to 48 . 5; Room temperature incubation. 6; Dispense 4 uL of substrate mixture [2x] 250 mM NaOH into columns 1 to 48. 7; Centrifugation step to remove bubbles. 8; Room temperature incubation 9a; Fluorescence signal (column label AID) was read using the EnVision plate reader. Excitation filter = 540(8) nm, barcode = 311; Emission filter = 590(20) nm, barcode = 217; Mirror = D555, barcode = 405. […]
# Single-stranded DNA cytosine deaminase (Homo sapiens), sequence (Q9GZX7 whole entry, looked up): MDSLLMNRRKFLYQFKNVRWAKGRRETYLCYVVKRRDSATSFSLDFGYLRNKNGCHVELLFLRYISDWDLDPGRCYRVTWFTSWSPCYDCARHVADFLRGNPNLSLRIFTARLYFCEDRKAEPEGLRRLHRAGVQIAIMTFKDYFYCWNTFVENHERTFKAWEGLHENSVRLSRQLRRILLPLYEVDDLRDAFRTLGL
row,SMILES,Potency
1,COc1cc2c(CCNC(C)=O)c[nH]c2cc1O,inactive
2,NC(N)=N[C@@H](CCC(=O)O)C(=O)O,inactive
3,CCCCCC[C@@H]([C@@H](C)O)n1cnc2c(N)ncnc21,inactive
4,CC(=O)/C(C)=N/O,inactive
5,Oc1ccc(Cn2cc[nH]c2=S)cc1,inactive
6,CC(C)C[C@H](NC(=O)[C@H](O)[C@H](N)Cc1ccccc1)C(=O)O,inactive
7,Nc1nc2c(nc(Br)n2C2OC3COP(=O)(O)O[C@@H]3C2O)c(=O)[nH]1 (stereo not given in full),inactive
8,COC(=O)C1=C(C)NC(C)=C([N+](=O)[O-])C1c1ccccc1C(F)(F)F (stereo not given),inactive
9,CC(=O)O[C@H]1Cc2ccccc2N(C(N)=O)c2ccccc21,inactive
10,Cn1cc(C(F)(F)F)nc1-c1ccc(OCC(O)CNCCOc2ccc(O)c(C(N)=O)c2)cc1 (stereo not given),inactive
11,CCCn1c(=O)c(C)cn2nc(N)nc12,inactive
12,COc1ccccc1N1CCN(CCCNc2c(C)c(=O)n(C)c(=O)n2C)CC1,inactive
13,Nc1ncnc2c1ncn2C1CCCC1,inactive
14,C[C@]12C=CC(=O)C=C1CC[C@@H]1C2=CC[C@]2(C)[C@@H](C(=O)CN3CCN(c4cc(N5CCCC5)nc(N5CCCC5)n4)CC3)CC[C@@H]12,inactive
15,O=C(N[C@@H](Cc1ccccc1)C(=O)CCl)OCc1ccccc1,inactive
16,CC(=O)C(C)=O,inactive
17,Nc1ncnc2c1ncn2C1CCCO1 (stereo not given),inactive
18,O=C(c1ccc2c(c1)OCCO2)N1CCCCC1,inactive
19,CC(N)(Cc1ccc(O)cc1)C(=O)O (stereo not given),inactive
20,c1ccc2c(c1)CCC[C@H]2Nc1nc2ccccc2[nH]1,inactive

row,SMILES,Potency
1,NC1(C(=O)O)CCCCC1,inactive
2,O=c1cc(O)cc(/C=C/c2ccc(O)c(O)c2)o1,inactive
3,N#C/C(=C\c1ccc(O)c(O)c1)C(=O)NCCCNC(=O)/C(C#N)=C/c1ccc(O)c(O)c1,inactive
4,N[C@@H](Cc1ccc(F)cc1)C(=O)O,inactive
5,CCCCCCN(CCCCCC)C(=O)Cc1c(-c2ccc(F)cc2)[nH]c2ccccc12,inactive
6,COC(=O)C(C)(N)Cc1ccc(O)cc1 (stereo not given),inactive
7,NC1CCN(O)C1=O (stereo not given),inactive
8,COc1ccc2c(c1)c(CC(=O)O)c(C)n2C(=O)c1ccccc1,inactive
9,C[C@H](NC(=O)/C(C#N)=C/c1ccc(O)c(O)c1)c1ccccc1,inactive
10,O=C(O)C1CCNCC1,inactive
11,Cc1nc(N=Nc2ccc(C(=O)O)cc2)c(COP(=O)(O)O)c(C=O)c1O,inactive
12,O=C(O)C1=CCCN(CCON=C(c2ccccc2)c2ccccc2)C1,inactive
13,CC(C)(C)c1ccc(/C=C/C(=O)Nc2ccc3c(c2)OCCO3)cc1,inactive
14,CC1=C(C(=O)O)N2C(=O)[C@@H](NC(=O)C(N)C3=CCC=CC3)[C@H]2SC1 (stereo not given in full),inactive
15,C#CCn1c(=O)c2c(ncn2C)n(C)c1=O,inactive
16,CC1CCN(CC[C@H]2CCCN2S(=O)(=O)c2cccc(O)c2)CC1,inactive
17,COC(=O)C(N)Cc1ccc(Cl)cc1 (stereo not given),inactive
18,NC/C=C\C(=O)O,inactive
19,CC(N)(C(=O)O)c1ccc(C(=O)O)cc1 (stereo not given),inactive
20,O=C(O)[C@H]1NCCC[C@H]1C(=O)O,inactive

# — PubChem BioAssay (NCATS)
